Source: article PMC5540273 (PLoS ONE, 2017)

Experiments:
Settings in all cases: concentration: 1 μM, replicates: in singlicate; n = 1
TNNI3K = tested on: TNNI3K
TRKA = tested on: T1, TRKA
T1 construct: gene NTRK1

TRKB = tested on: TRKB
TRKC = tested on: T2, TRKC
T2 construct: gene NTRK3

TRPM6 = tested on: TRPM6
TSSK1B = tested on: TSSK1B
TSSK3 = tested on: TSSK3
TTK = tested on: TTK
TXK = tested on: TXK
[1] = tested on: TYK2(JH1domain-catalytic)
[2] = tested on: TYK2(JH2domain-pseudokinase)
TYRO3 = tested on: TYRO3
ULK1 = tested on: ULK1
ULK2 = tested on: ULK2
ULK3 = tested on: ULK3
VEGFR2 = tested on: T3, VEGFR2
T3 construct: gene KDR

VPS34 = tested on: T4, VPS34
T4 construct: gene PIK3C3

VRK2 = tested on: VRK2
WEE1 = tested on: WEE1
WEE2 = tested on: WEE2
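Further: KINOMEscan kinase panel screen.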

| Compound | %Inh (TNNI3K) [%] | %Inh (TRKA) [%] | %Inh (TRKB) [%] | %Inh (TRKC) [%] | %Inh (TRPM6) [%] | %Inh (TSSK1B) [%] | %Inh (TSSK3) [%] | %Inh (TTK) [%] | %Inh (TXK) [%] | %Inh [1] [%] | %Inh [2] [%] | %Inh (TYRO3) [%] | %Inh (ULK1) [%] | %Inh (ULK2) [%] | %Inh (ULK3) [%] | %Inh (VEGFR2) [%] | %Inh (VPS34) [%] | %Inh (VRK2) [%] | %Inh (WEE1) [%] | %Inh (WEE2) [%] |
| --- | --- | --- | --- | --- | --- | --- | --- | --- | --- | --- | --- | --- | --- | --- | --- | --- | --- | --- | --- | --- |
| COc1cccc(-c2ccc3c(NC(=O)C4CC4)n[nH]c3n2)c1 [SB-710903] | 5 | 0 | 66 | 58 | 0 | 0 | 3 | 0 | 0 | 52 | 64 | 0 | 0 | 0 | 9 | 0 | 0 | 66 | 14 | 15 |
| O=c1[nH]cc(-c2ccc(N3CCOCC3)cc2)c2sc(-c3cn[nH]c3)cc12 [GSK2276055] | 0 | 0 | 0 | 0 | 0 | 18 | 13 | 22 | 76 | 23 | 64 | 0 | 0 | 0 | 9 | 17 | 0 | 0 | 4 | 0 |
| CCS(=O)(=O)c1ccc(OC)c(Nc2nccc(-c3c(-c4cccc(NC(=O)c5c(F)cccc5F)c4)nn4ncccc34)n2)c1 [GSK326180] | 15 | 0 | 5 | 0 | 55 | 23 | 12 | 0 | 15 | 0 | 26 | 0 | 12 | 0 | 25 | 16 | 0 | 0 | 17 | 5 |
| Cn1cc(-c2ccc3c(c2)CCN3C(=O)Cc2cccc(Cl)c2)c2c(N)ncnc21 [GSK2606590] | 0 | 73 | 54 | 57 | 0 | 20 | 17 | 30 | 0 | 10 | 13 | 0 | 11 | 0 | 18 | 49 | 1 | 0 | 0 | 0 |
| CCn1c(-c2nonc2N)nc2c(C#CC(C)(C)O)ncc(OCCCCN)c21.O=C(O)C(F)(F)F.O=C(O)C(F)(F)F [GSK507274] | 9 | 0 | 19 | 1 | 0 | 80 | 99.5 | 21 | 49 | 33 | 29 | 2 | 54 | 32 | 12 | 0 | 34 | 0 | 10 | 14 |
| Cc1ccc(C(=O)Nc2ccc(Nc3ccnc4cc(-c5nccs5)ccc34)cc2O)cc1.Cl [GW494702] | 6 | 60 | 20 | 25 | 29 | 13 | 6 | 0 | 52 | 42 | 15 | 19 | 4 | 0 | 3 | 2 | 18 | 28 | 0 | 0 |
| CN(C)Cc1ccc(-c2ccc3c(Nc4ccc(Oc5ccccn5)cc4)ccnc3c2)o1 [GW567148] | 0 | 100 | 31 | 35 | 52 | 0 | 6 | 0 | 0 | 30 | 18 | 38 | 19 | 0 | 5 | 17 | 0 | 4 | 0 | 2 |
| COc1cc2c(cc1OCCN1CCNCC1)ncc1c3ccc(C#N)cc3[nH]c21 | 0 | 99.8 | 94.1 | 77 | 100 | 22 | 15 | 0 | 11 | 50 | 15 | 0 | 91.9 | 99.8 | 47 | 49 | 0 | 15 | 0 | 0 |
| NCCCC(NC(=O)c1cc(Br)c(-c2ccnc3[nH]ccc23)s1)c1ccccc1.O=C(O)C(F)(F)F.O=C(O)C(F)(F)F (stereo not shown) [GSK1287544] | 0 | 53 | 11 | 17 | 16 | 17 | 1 | 21 | 18 | 75 | 6 | 0 | 54 | 0 | 13 | 3 | 28 | 0 | 2 | 4 |
| COc1cc(Nc2nccc(N3CCC(NC(=O)Nc4cccc(C(C)=O)c4)C3)n2)cc(OC)c1OC (stereo not shown) [GSK1379753] | 9 | 62 | 63 | 92.3 | 41 | 6 | 9 | 21 | 0 | 45 | 19 | 0 | 18 | 0 | 78 | 0 | 0 | 0 | 6 | 0 |
| Clc1ccc(-c2nn3ncccc3c2-c2ccnc(Nc3ccc4c(c3)OCCO4)n2)cc1 [GW829116] | 0 | 0 | 0 | 0 | 7 | 0 | 0 | 2 | 0 | 0 | 0 | 0 | 0 | 0 | 0 | 29 | 0 | 16 | 0 | 0 |
| COC(=O)Nc1nc2cc(Oc3ccc(NC(=O)Nc4cc(C(F)(F)F)ccc4F)cn3)ccc2[nH]1.Cl.Cl [GW681170] | 92.9 | 100 | 97.4 | 97 | 29 | 0 | 16 | 43 | 0 | 14 | 12 | 0 | 0 | 0 | 13 | 55 | 8 | 22 | 7 | 0 |
| CN1CCN(Cc2cccc(-c3ccc4c(Nc5ccc(Oc6ccccc6)cc5)ccnc4c3)c2)CC1 [GW578342] | 6 | 43 | 0 | 19 | 39 | 0 | 6 | 0 | 5 | 8 | 5 | 12 | 0 | 0 | 2 | 16 | 0 | 26 | 0 | 0 |
| Cc1occc1-c1ncc(OC[C@@H](N)Cc2c[nH]c3ccccc23)cc1-c1ccc2[nH]nc(C)c2c1.O=C(O)C(F)(F)F [GSK682037] | 5 | 33 | 13 | 0 | 0 | 16 | 13 | 22 | 47 | 7 | 0 | 0 | 4 | 0 | 3 | 7 | 3 | 78 | 5 | 8 |
| CSc1cccc2c(-c3ccncn3)c(-c3ccc(F)cc3)nn12 [GW514786] | 6 | 16 | 0 | 0 | 17 | 0 | 22 | 8 | 0 | 0 | 24 | 0 | 0 | 0 | 3 | 0 | 14 | 23 | 6 | 1 |
| CN(c1ccc(NC(=O)Nc2cc(C(F)(F)F)ccc2F)cc1)c1ccnc(Nc2ccc(S(N)(=O)=O)cc2)n1 [GW809893] | 93.3 | 100 | 97.6 | 98.7 | 31 | 5 | 9 | 22 | 26 | 44 | 12 | 77 | 17 | 3 | 76 | 88 | 4 | 0 | 0 | 11 |
| CN1CCN(CCCNc2nccc(-c3c(-c4ccc(F)cc4)nn4cc(C(F)(F)F)ccc34)n2)CC1 [GW621581] | 0 | 0 | 11 | 5 | 1 | 0 | 0 | 0 | 14 | 28 | 12 | 0 | 20 | 0 | 8 | 0 | 8 | 0 | 0 | 0 |
